Screening data from PubChem.
A selection: hits, their analogues and other compounds. The true share with any hit is near 12%.
G9a block – qHTS Assay for Inhibitors of Histone Lysine Methyltransferase G9a; Potency, µM (highest dose often 102 µM), for the others: top-dose activity, negative = inhibition, most hits filed as inhibitors; G9a H3K9 monomethylation, AlphaScreen, 2 h; Histone-lysine N-methyltransferase EHMT2 (Homo sapiens), Q96KQ7; 350,000 tested, 8.8% active; also: potency is read from the fitted curve at half-maximal effect; % is scaled to controls: 0 for no effect and ±100 for the full control effect; nearly all actives have a fitted effect of over 75% in size
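Readings reflect AlphaScreen signal from monomethyl-H3K9 antibody detection. HMT at 20 nM; substrate b-H3K9 500 nM; cofactor SAM 20 uM; 2 h RT reaction; compounds tested as titrations in qHTS with 15 min preincubation.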
JMJD2A Tudor inh – qHTS Assay for Inhibitors of JMJD2A-Tudor Domain. 390,000 tested, 4.4% active. AlphaScreen JMJD2A-Tudor / H3K4me3 peptide binding. Potency, µM (titrated, usually from 114 µM), inactives show at the highest dose activity change, negative = inhibition, usual class: inhibitors; also: potency is read from the fitted curve at half-maximal effect; % is scaled to controls: 0 for no effect and ±100 for the full control effect; nearly all actives have a fitted effect of over 50% in size
BAZ2B block – qHTS Assay for Inhibitors of BAZ2B; AlphaScreen BAZ2B-H3K14Ac peptide displacement; 360,000 tested, 4.4% active; Potency, µM (highest dose often 114 µM), without a hit: top-dose activity change, negative = inhibition, usual class: inhibitors; also: potency is read from the fitted curve at half-maximal effect; % is scaled to controls: 0 for no effect and ±100 for the full control effect; nearly all actives have a fitted effect of over 60% in size
Target sequence (Q9UIF8 whole entry, looked up): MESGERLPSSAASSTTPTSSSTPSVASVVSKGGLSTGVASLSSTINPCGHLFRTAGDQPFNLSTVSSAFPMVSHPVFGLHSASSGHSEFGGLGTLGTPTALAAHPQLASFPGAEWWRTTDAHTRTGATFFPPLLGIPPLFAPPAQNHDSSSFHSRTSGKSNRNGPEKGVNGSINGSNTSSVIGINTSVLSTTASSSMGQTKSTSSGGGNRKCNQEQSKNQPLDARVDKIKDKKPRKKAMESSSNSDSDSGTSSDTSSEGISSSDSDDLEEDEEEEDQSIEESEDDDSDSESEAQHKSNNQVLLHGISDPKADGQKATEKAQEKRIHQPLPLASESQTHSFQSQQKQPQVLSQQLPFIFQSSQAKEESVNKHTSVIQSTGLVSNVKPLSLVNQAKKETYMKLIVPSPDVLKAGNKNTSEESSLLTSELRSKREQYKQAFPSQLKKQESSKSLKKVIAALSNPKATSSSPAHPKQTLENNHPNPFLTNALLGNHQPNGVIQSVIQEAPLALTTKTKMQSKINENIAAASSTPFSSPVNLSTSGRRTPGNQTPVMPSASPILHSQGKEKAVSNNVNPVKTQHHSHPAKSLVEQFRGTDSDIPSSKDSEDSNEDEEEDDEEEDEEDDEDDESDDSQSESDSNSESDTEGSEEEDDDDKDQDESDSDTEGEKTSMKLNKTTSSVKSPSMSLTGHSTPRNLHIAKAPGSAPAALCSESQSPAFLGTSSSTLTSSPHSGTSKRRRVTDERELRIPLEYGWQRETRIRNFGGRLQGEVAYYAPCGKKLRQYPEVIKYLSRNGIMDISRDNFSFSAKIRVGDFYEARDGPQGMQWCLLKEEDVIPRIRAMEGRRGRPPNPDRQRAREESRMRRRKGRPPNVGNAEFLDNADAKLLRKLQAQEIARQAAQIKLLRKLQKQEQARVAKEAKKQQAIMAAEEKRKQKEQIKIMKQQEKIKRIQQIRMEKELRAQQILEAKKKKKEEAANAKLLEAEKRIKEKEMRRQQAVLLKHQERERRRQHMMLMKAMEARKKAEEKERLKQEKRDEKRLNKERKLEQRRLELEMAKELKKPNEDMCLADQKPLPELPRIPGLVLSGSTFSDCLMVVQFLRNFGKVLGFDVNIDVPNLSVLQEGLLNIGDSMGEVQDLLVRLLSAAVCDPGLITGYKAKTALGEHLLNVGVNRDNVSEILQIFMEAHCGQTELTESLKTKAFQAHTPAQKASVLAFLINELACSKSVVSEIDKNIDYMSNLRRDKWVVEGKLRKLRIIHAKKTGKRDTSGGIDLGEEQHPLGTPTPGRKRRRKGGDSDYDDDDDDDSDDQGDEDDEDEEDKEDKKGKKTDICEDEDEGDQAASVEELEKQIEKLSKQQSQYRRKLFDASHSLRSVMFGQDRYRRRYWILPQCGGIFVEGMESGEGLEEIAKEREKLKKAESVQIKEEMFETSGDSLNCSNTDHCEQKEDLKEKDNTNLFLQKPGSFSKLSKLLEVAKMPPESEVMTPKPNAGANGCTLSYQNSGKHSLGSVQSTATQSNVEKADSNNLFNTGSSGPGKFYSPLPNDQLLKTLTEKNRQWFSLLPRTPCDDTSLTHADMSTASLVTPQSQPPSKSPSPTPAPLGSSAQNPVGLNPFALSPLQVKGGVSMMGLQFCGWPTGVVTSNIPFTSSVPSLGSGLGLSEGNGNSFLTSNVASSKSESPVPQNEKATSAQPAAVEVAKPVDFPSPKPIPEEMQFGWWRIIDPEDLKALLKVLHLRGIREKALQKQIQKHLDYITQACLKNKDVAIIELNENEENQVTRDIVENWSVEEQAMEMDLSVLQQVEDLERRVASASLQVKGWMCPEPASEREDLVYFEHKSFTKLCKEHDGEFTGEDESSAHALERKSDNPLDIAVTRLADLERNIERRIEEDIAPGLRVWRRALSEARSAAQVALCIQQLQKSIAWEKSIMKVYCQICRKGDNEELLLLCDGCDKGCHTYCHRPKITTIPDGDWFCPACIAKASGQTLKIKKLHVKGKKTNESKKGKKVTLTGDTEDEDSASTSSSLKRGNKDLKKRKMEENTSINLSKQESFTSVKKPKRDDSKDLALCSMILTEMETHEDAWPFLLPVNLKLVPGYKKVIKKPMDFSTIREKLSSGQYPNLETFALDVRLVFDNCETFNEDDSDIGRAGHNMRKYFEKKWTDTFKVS
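Protein-peptide AlphaScreen: BAZ2B 50 nM, b-H3K14Ac 50 nM, 1x PBS pH 7.4 + 0.01% Tween-20. Preincubation 30 min RT; cpd 30 min RT (top 110 uM); beads 20 min RT, light-protected.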
PI5P4Ka inh – qHTS for Inhibitors of phosphatidylinositol 5-phosphate 4-kinase (PI5P4K) | 330,000 tested, 1.2% active | max response, % | PI5P4Kalpha enzyme, ADP-Glo luminescence, 60 min; hits give low values | Phosphatidylinositol 5-phosphate 4-kinase type-2 alpha (Homo sapiens), P48426; active = max response of -50% or lower; inconclusive = between -30% and -50%; inactive = -30% or higher; also: value at the top dose of about 77 µM; % is scaled to controls: 0 for no effect and ±100 for the full control effect
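Reactions run in 0.038 M HEPES pH 7.4, 0.28 mM EGTA, 0.1% CHAPS and 5% DMSO, with PI5P4Kalpha, substrate, compound and 5 microM ATP final, one hour at room temperature. Readout is ADP-Glo luminescence.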
HP1b chromo inh – HTS for Inhibitors of HP1-beta Chromodomain Interactions with Methylated Histone Tails; Chromobox protein homolog 1 (Homo sapiens), P83916; AlphaScreen HP1-beta / biotin-H3K9me3 peptide binding; Potency, µM (series often up to 114 µM), inactives show at the top dose activity change, negative = inhibition, hits mostly inhibitors; 390,000 tested, 0.56% active; also: potency is read from the fitted curve at half-maximal effect; nearly all actives have a fitted effect of over 70% in size
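AlphaScreen: HP1-beta (50 nM) preformed 30 min with biotin-H3(1-18)K9me3 peptide (50 nM) in PBS pH 7.4, 0.01% Tween-20. Compound added for 30 min at RT, then streptavidin donor/nickel chelate acceptor beads (10 ug/mL) for 30 min.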
PLK1 PBD inh – qHTS for Inhibitors of PLK1-PDB (polo-like kinase 1 - polo-box domain): Primary Screen | Potency, µM, without a hit: max response, negative = inhibition, usual class: inhibitors | 360,000 tested, 2.8% active | Plk1 PBD binding of FITC phosphopeptide, fluorescence polarization | Serine/threonine-protein kinase PLK1 (Homo sapiens), P53350; also: potency is read from the fitted curve at half-maximal effect; series mostly up to about 57 µM; % is scaled to controls: 0 for no effect and ±100 for the full control effect; nearly all actives have a fitted effect of over 65% in size
Active calls of the source: *; u = inconclusive; x = no result shown; ! = a repeat was not active; [ ] = dose if it differs, or a comment. Unless noted, calls follow the shape of the dose curve; as a rule, active = well fitted curve in the direction sought with a large enough effect; inconclusive = small, poorly fitted or top-dose-only effect, or another doubt; inactive = no such curve, though single readings can be large; an effect the other way counts as inactive or inconclusive.

SMILES	G9a block	JMJD2A Tudor inh	BAZ2B block	PI5P4Ka inh	HP1b chromo inh	PLK1 PBD inh
c1cc(-c2ccsc2)n2cnnc2c1	x	x	x	-17	x	-10%
Cc1ccc(/C=N/N2CCOCC2)s1	6%	-23%	-30%	1	22%	-4%
CCCN(CCO)CCCc1ccccc1	u	2.8µM*	u	-7	u	0%
CCCOc1ccc(OCCNC2CCCC2)cc1	10µM*	89µM*	u	11	u	4%
Cc1cccc(Nc2nn3c(=O)c4cc5c(cc4nc3s2)OCO5)c1	u	-24%	-8%	x	77%	x
C=CCNC(=O)Nc1cc(Cl)ccc1OC	1%	-8%	8%	-8	-12%	27µM*
COc1ccccc1CNC(=O)CN(C)CC(=O)Nc1ccccc1Br	x	-1%	x	12	38%	4%
Clc1cccc(OCCCn2ccnc2)c1	x	-9%	-8%	-1	11%	-1%
COc1cccc(-c2c(-c3ccccc3OC)ncn2Cc2cccc(-c3ccccc3)c2)c1	x	x	x	-2	x	-10%
CCN1CCN(C(c2ccc(OC)c(OC)c2)c2nnnn2C(C)(C)C)CC1 (stereo not drawn)	-13%[12.7 µM]	-10%[11.4 µM]	u	3	13%	u
COc1cccc(CNC(=O)CCCN2C(=O)CCn3nc(-c4cccn4C)cc32)c1	-29%[59 µM]	-28%	-35%	x	5%[57 µM]	x
C=C(C)[C@@H]1C2=CC(C(=O)OC)=C(C[C@@H](C(=C)C)[C@H]3O[C@H]3C3=C[C@H]1OC3=O)O2	x	-5%	x	x	56%	x
Oc1ccc(/C=N/NC(=S)NCCN2CCOCC2)c(O)c1	u	56µM*	10µM*	7	8%	3%
Cc1cccc(-n2c(-c3ccco3)n[nH]c2=S)c1	2µM*	5.6µM*	-5%	u	-35%	-12%
C=CCn1c(-c2ccc(OC)c(OC)c2)cs/c1=N\c1ccccn1	3.5µM*	-27%[11.4 µM]	u	4	u	u
CCc1ccccc1NC(=O)COc1ccc(C(=S)N2CCCC2)cc1	-35%	71µM*	-21%	3	-7%	u
COc1cc(/C=C/C(=O)NC2CCCCC2)cc(OC)c1OC	9%	5%[57.1 µM]	0%	-1	-8%	27µM*
CCOc1ccc(NC(=O)c2ccc3[nH]c(C)cc(=O)c3c2)cc1	u	7%	-2%	x	7%	x
COc1ccc(/C=C(\C#N)C(=O)c2c(C)[nH]c3ccccc23)cc1OC	u	u	u	5	1%	-19%
O=C(Nc1cc(Cl)ccc1N1CCOCC1)C1=COCCO1	-2%	-1%	9%	7	31%	-2%
O=C1c2cccc3c([N+](=O)[O-])c(O)cc(c23)C(=O)N1Nc1ccccc1	20µM*	u	u	-61*	u	27µM*
O=c1[nH]c(CSc2nnc(Cc3ccccc3)o2)nc2ccccc12	u	0%	-3%	-5	30%	-14%
C=CCn1c(=O)[nH]c2cc(C(=O)N3CCN(c4cccc(Cl)c4)CC3)ccc2c1=O	8%[2.33 µM]	-34%	-14%	-53*	0%	-12%
COc1ccccc1-n1ccnc1SCC(=O)NC1CCCC1	-5%	-9%	-4%	-8	2%	-10%
O=C(C(c1ccccc1)C(O)c1ccccc1)N1CCOCC1 (stereo not drawn)	x	-10%	x	2	12%[57 µM]	-7%
SMILES	G9a block	JMJD2A Tudor inh	BAZ2B block	PI5P4Ka inh	HP1b chromo inh	PLK1 PBD inh
O=[N+]([O-])c1cccc(C=NNc2ccc3ccccc3n2)c1O	x	22µM*	x	u	19%	-2%
S=c1[nH]nc(Cc2noc3ccccc23)n1-c1ccc(Cl)cc1	1.4µM*	u	-13%	-10	0%	-23%
CNC(=S)Nc1sc2c(c1C(=O)OC)CCC2	16µM*	89µM*	4%	2	5%	-20%
CCc1ccc(N(CC(=O)NC2CCCC2)C(=O)CCC(=O)Nc2ccccn2)cc1	-5%	-8%	-3%	-3	9%	-7%
CC(C)(C)OC(=O)N/N=C/c1ccc(N2CCOCC2)s1	16µM*	-16%	-4%	-2	12%	0%
CCCCC1C(=O)N(c2ccccc2)N(c2ccccc2)C1=O	10µM*!	-15%	-37%	-3	52%	-20%
NNc1cc([N+](=O)[O-])cc2c1C(=O)N(Cc1ccccc1)S2=O (stereo not drawn)	2.8µM*	56µM*	u	-66*	-2%	u
O=C(Nc1ccc(Cl)c(S(=O)(=O)N2CCCCC2)c1)c1ccncc1	56µM*	-12%	1%	0	12%	-4%
COC(=O)c1cc2oc3ccccc3c2n1CC(=O)Nc1cc(OC)cc(OC)c1	-5%[59 µM]	-11%	-2%	x	3%	x
COc1ccc2ccccc2c1/C=N\NC(=O)c1ccc(C)s1	24%	-18%	-3%	u	52%	3%
O=C(C1=C(O)C(=O)N(CCN2CCOCC2)C1c1ccc([N+](=O)[O-])cc1)c1cc2ccccc2o1 (stereo not drawn)	40µM*	3%	-21%	5	5%	-8%
CC1(C)Cc2c(cnn2-c2cccc(F)c2)C(NC(=O)Cn2cccn2)C1 (stereo not drawn)	20%	0%	-11%	-5	23%	-1%
CCn1cnc2cc([N+](=O)[O-])ccc21	-21%	-8%	-22%	8	21%	-18%
CCCCn1c(N)c(N(CCOC)C(=O)CC2CCCCC2)c(=O)[nH]c1=O	x	-5%	x	9	21%	-6%
CC(C)(C)OC(=O)N1CCC(C(=O)Nc2ccc(C(=O)N3CCCCC3)cc2)CC1	x	-8%	x	-1	46%	-9%
CC(NC(=O)c1cnccn1)c1ccc(S(N)(=O)=O)cc1 (stereo not drawn)	x	-7%[11.4 µM]	1%	0	14%	27µM*
